Results with a measured potency or affinity are listed apart.

The test system of one assay is Staphylococcus aureus. The following applies: Concentration 32 ug.mL-1; ASSAY_TEST Inhibition of Bacterial Growth; detection method Absorption (OD600); MEDIA CAMHB; plate type 384well; NBS; CORNING #3640; time 18 hr.
A further assay concerns Escherichia coli. The note with it: Concentration 32 ug.mL-1; ASSAY_TEST Inhibition of Bacterial Growth; detection method Absorption (OD600); MEDIA CAMHB; plate type 384well; NBS; CORNING #3640; time 18 hr.

On to `CCOC(=O)CCC(NC(=O)c1ccc(NCc2cn(Cc3cnc(C)nc3N)nn2)cc1)C(=O)OCC` (stereo not given), for which the Inhibition is -1.1% with Staphylococcus aureus and -21.48% with Escherichia coli.

In the case of `Cc1ncc(CNc2ccccc2F)c(N)n1`, the Inhibition was 17.82% in the assay on Staphylococcus aureus and -3.65% in the assay with Escherichia coli.

Consider `CN(C)CCCNC(=O)c1cc(NC(=O)c2cc(NC(=O)CCC(=O)O)cn2C)cn1C.O=C(O)C(F)(F)F`, for which the values for the Inhibition with Staphylococcus aureus and in the assay with Escherichia coli were 5.68% and -8.32%, respectively.

Take `Cc1ccc(S(=O)(=O)NCCc2cn(Cc3cnc(C)nc3N)nn2)cc1`: the Inhibition is 16.06% in the assay on Staphylococcus aureus and -13.92% with Escherichia coli.

Consider `Cc1ncc(CNc2ccc(C(C)(C)C)cc2)c(N)n1`, for which the Inhibition with Staphylococcus aureus is reported as -2.14%; in the assay on Escherichia coli, -7.27%.

In the case of `Cc1ncc(Cn2cc(CCCN)nn2)c(N)n1.Cl`, the Inhibition was 14.19% in the assay on Staphylococcus aureus and -28.01% in the assay on Escherichia coli.

As to `CC(C)CCc1sc(NC(=O)c2cc(NC(=O)c3cc(NC(=O)CCC(=O)O)cn3C)cn2C)nc1C(=O)NCCCN(C)C.O=C(O)C(F)(F)F`, the Inhibition with Staphylococcus aureus is recorded as 3.82%; in the assay on Escherichia coli, -16.63%.

Turning to `CC(C)c1sc(NC(=O)c2cc(NC(=O)c3cc(NC(=O)c4cnc(Cl)c(Cl)c4)cn3C)cn2C)nc1C(=O)NCCCN(C)C.O=C(O)C(F)(F)F`, the Inhibition was 50.09% with Staphylococcus aureus and -19.66% in the assay on Escherichia coli.

For the compound `COc1cccc(C(=N)Nc2cc(C(=O)Nc3cc(C(=O)Nc4cc(C(=O)NCCCN5CCOCC5)n(C)c4)n(C)c3)n(C)c2)c1.O=C(O)C(F)(F)F.O=C(O)C(F)(F)F`, the Inhibition with Staphylococcus aureus is 26.72%; in the assay with Escherichia coli, -6.36%.

Turning to `COc1cccc(/C=C/c2ccc(C(=O)Nc3cc(C(=O)Nc4cc(C(=O)NCCN(C)C)n(C)c4)n(C)c3)cc2)c1.O=C(O)C(F)(F)F`, the Inhibition worked out at 98.95% with Staphylococcus aureus and 88.16% in the assay on Escherichia coli.

The values above are taken from ChEMBL document CHEMBL4513139, “CO-ADD screening of University of Strathclyde (UK) compounds”.
